Laboratory results: the supplement of paper PMC12350171
Where a name gives a salt, the structure may show the parent alone.

Columns and labels:
Assay in all cases: growth AUC normalised to DMSO control (median) (fraction of control); higher = less growth inhibition, active = hit call of the paper
Details in all cases: 20 µM;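 active = normalised median growth AUC below 0.1 of DMSO control; inactive = AUC 0.1 or higher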
[1] = tested on: P. vulgatus RND KO
Summary of the method: (§1)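 After two overnight anaerobic passages, strains were inoculated at OD578 0.01 into mGAM in 96-well plates containing approved-drug library compounds at 20 μM and 1% DMSO. Growth was followed by reading OD578 hourly for 24 h within an anaerobic incubator. Area under the curve, taken by the trapezoidal rule up to the start of stationary phase, was normalised to same-plate vehicle wells, and the median of three biological replicates is listed.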

[2] = tested on: P. vulgatus WT
Summary of the method: as §1

[3] = tested on: S. enterica typhimurium WT
Summary of the method: as §1

[4] = tested on: S. enterica typhimurium tolC KO
Summary of the method: as §1

Measured: growth AUC normalised to DMSO control
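Further: active when median AUC fell below 0.1.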

NC(N)=Nc1nc(CSCCN/C=N/S(=O)(=O)c2ccc(Br)cc2)cs1 [Ebrotidine]
inactive: [1] 0.995 | [2] 1.01 | [3] 0.998 | [4] 0.987

CC(C)C[C@H](NC(=O)[C@@H](O)[C@H](N)Cc1ccccc1)C(=O)O [Ubenimex]
inactive: [1] 0.448 | [2] 0.535 | [3] 1 | [4] 0.992

CN(C)CCCN1c2ccccc2[S+]([O-])c2ccc(Cl)cc21 (stereo unspecified) [Chlorpromazine Sulfoxide]
inactive: [1] 1.07 | [2] 1.03 | [3] 0.995 | [4] 1.01

C[C@H](O)[C@H](O)[C@H]1CNc2[nH]c(N)nc(=O)c2N1 [Sapropterin dihydrochloride]
inactive: [1] 1.04 | [2] 1.05 | [3] 1.01 | [4] 0.977

COc1cc2c(cc1OC)C(=O)C(CC1CCN(Cc3ccccc3)CC1)C2 (stereo unspecified) [Donepezil hydrochloride]
inactive: [1] 0.997 | [2] 1.01 | [3] 0.997 | [4] 0.981

CCc1ccc(C(=O)C(C)CN2CCCCC2)cc1 (stereo unspecified) [Eperisone Hydrochloride]
inactive: [1] 1.03 | [2] 1.04 | [3] 1 | [4] 0.989

CC[C@H](C)[C@H](NC(=O)[C@H](Cc1ccc(O)cc1)NC(=O)[C@@H](NC(=O)[C@H](CCCN=C(N)N)NC(=O)[C@@H](N)CC(=O)O)C(C)C)C(=O)N[C@@H](Cc1cnc[nH]1)C(=O)N1CCC[C@H]1C(=O)N[C@@H](Cc1ccccc1)C(=O)O [Angiotensin II (Human) Trifluoroacetic acid salt]
inactive: [1] 1.1 | [2] 1.1 | [3] 0.997 | [4] 1.02

O=C1CC[C@@H](C(=O)N2CSC[C@H]2C(=O)O)N1 [Pidotimod]
inactive: [1] 0.991 | [2] 0.993 | [3] 1 | [4] 0.991

CNCc1cc(-c2ccccc2F)n(S(=O)(=O)c2cccnc2)c1 [Vonoprazan]
inactive: [1] 1.02 | [2] 1.04 | [3] 1 | [4] 0.995

CC(C)OC(=O)CCC/C=C\C[C@@H]1[C@@H](CC[C@@H](O)CCc2ccccc2)[C@H](O)C[C@@H]1O [Latanoprost]
inactive: [1] 0.958 | [2] 0.966 | [3] 1.01 | [4] 0.896

Oc1c(Cl)cc(Cl)cc1Sc1cc(Cl)cc(Cl)c1O [Bithionol]
active: [1] 0.0149 | [2] 0.0115 | [4] 0.0167
inactive: [3] 0.991

O=C(O)CNC(=O)c1ccccc1 [Hippuric acid]
inactive: [1] 1.1 | [2] 1.05 | [3] 1.01 | [4] 1.02

CC(/C=C1\SC(=S)N(CC(=O)O)C1=O)=C\c1ccccc1 [Epalrestat]
inactive: [1] 1.01 | [2] 1.05 | [3] 1.01 | [4] 0.921

CC[C@@H]([C@H](C)O)n1ncn(-c2ccc(N3CCN(c4ccc(OC[C@@H]5CO[C@@](Cn6cncn6)(c6ccc(F)cc6F)C5)cc4)CC3)cc2)c1=O [Posaconazole hydrate]
inactive: [1] 0.87 | [2] 0.875 | [3] 1.01 | [4] 0.979

OC(CNCC(O)C1CCc2cc(F)ccc2O1)C1CCc2cc(F)ccc2O1 (stereo unspecified) [Nebivolol hydrochloride]
inactive: [1] 0.957 | [2] 1.01 | [3] 0.998 | [4] 0.925

CCC(C)(C)c1ccc(CC(C)CN2C[C@@H](C)O[C@@H](C)C2)cc1 (stereo partly specified) [Amorolfine hydrochloride]
inactive: [1] 1.01 | [2] 1.03 | [3] 1.01 | [4] 0.963

CC(C)Nc1cccnc1N1CCN(C(=O)c2cc3cc(NS(C)(=O)=O)ccc3[nH]2)CC1 [Delavirdine]
inactive: [1] 1.02 | [2] 1.07 | [3] 1.02 | [4] 0.98

CC(C)=CCC1C(=O)N(c2ccccc2)N(c2ccccc2)C1=O [Feprazone]
inactive: [1] 1.04 | [2] 1.09 | [3] 1 | [4] 0.983

CCCSc1nc(N[C@@H]2C[C@H]2c2ccc(F)c(F)c2)c2nnn([C@@H]3C[C@H](OCCO)[C@@H](O)[C@H]3O)c2n1 [Ticagrelor]
inactive: [1] 0.786 | [2] 0.544 | [3] 1.03 | [4] 0.899

Nc1ccc(S(=O)(=O)Nc2ccc(Cl)nn2)cc1 [Sulfachloropyridazine]
inactive: [1] 1.03 | [2] 1.02 | [3] 0.965 | [4] 0.963

CC(=O)c1cc2cccc(OCC(O)CNC(C)C)c2o1 (stereo unspecified) [Befunolol]
inactive: [1] 1.03 | [2] 1.06 | [3] 1 | [4] 1

O=C1OC(CN2CCOCC2)CN1/N=C/c1ccc([N+](=O)[O-])o1 (stereo unspecified) [Furaltadone hydrochloride]
inactive: [3] 0.878 | [4] 0.856
active: [1] 0.0255 | [2] 0.0192

CN(C/C=C/C#CC(C)(C)C)Cc1cccc2ccccc12 [Terbinafine]
inactive: [1] 1.01 | [2] 0.998 | [3] 1.01 | [4] 0.928

Cc1ccc2c(Cl)cc(Cl)c(O)c2n1 [Chlorquinaldol]
active: [1] 0.0174 | [2] 0.014
inactive: [3] 0.982 | [4] 0.371

CC1(C)S[C@@H]2[C@H](NC(=O)C(C(=O)O)c3ccccc3)C(=O)N2[C@H]1C(=O)O (stereo partly specified) [Carbenicillin disodium salt]
active: [1] 0.0099 | [2] 0.00958 | [3] 0.0868 | [4] 0.00344

CCC[C@@H]1C[C@@H](C(=O)N[C@@H]([C@H]2O[C@H](SC)[C@H](OP(=O)(O)O)[C@@H](O)[C@H]2O)[C@H](C)Cl)N(C)C1 [Clindamycin Phosphate]
inactive: [1] 0.844 | [2] 0.895 | [3] 1 | [4] 0.961

Cc1ccc(S(=O)(=O)NCl)cc1 [Chloramine-T hydrate]
inactive: [1] 1 | [2] 0.997 | [3] 0.996 | [4] 1

CCOC(=O)C1=C[C@@H](OC(CC)CC)[C@H](NC(C)=O)[C@@H](N)C1 [Oseltamivir phosphate]
inactive: [1] 1.08 | [2] 1.05 | [3] 0.996 | [4] 0.984

C/C(=C1\CCOC(=O)S1)N(C=O)Cc1cnc(C)nc1N [Cycotiamine]
inactive: [1] 1.01 | [2] 1.07 | [3] 0.995 | [4] 1

O=C1CN2Cc3c(ccc(Cl)c3Cl)N=C2N1 [Anagrelide]
inactive: [1] 1.01 | [2] 0.996 | [3] 0.994 | [4] 0.957

COCCCOc1cc(C[C@@H](C[C@H](N)[C@@H](O)C[C@H](C(=O)NCC(C)(C)C(N)=O)C(C)C)C(C)C)ccc1OC [Aliskiren hemifumarate]
inactive: [1] 1 | [2] 1.05 | [3] 0.997 | [4] 1

CCOc1cc(N)c(Cl)cc1C(=O)NCC1CN(Cc2ccc(F)cc2)CCO1 (stereo unspecified) [Mosapride]
inactive: [1] 0.938 | [2] 0.981 | [3] 0.988 | [4] 0.722

CN1CCN(C2Cc3ccccc3Sc3ccc(Cl)cc32)CC1 (stereo unspecified) [Octoclothepin maleate salt]
inactive: [1] 1.05 | [2] 1.05 | [3] 0.981 | [4] 0.929

CC(C)=C/C(C)=N/Nc1nncc2ccccc12 [Budralazine]
inactive: [1] 1.02 | [2] 1.08 | [3] 0.999 | [4] 0.989

COc1ccc(C[C@@H]2c3cc(OC)c(OC)cc3CC[N@+]2(C)CCC(=O)OCCCCCOC(=O)CC[N@@+]2(C)CCc3cc(OC)c(OC)cc3[C@H]2Cc2ccc(OC)c(OC)c2)cc1OC [Cisatracurium besylate]
inactive: [1] 1.06 | [2] 1.05 | [3] 1.02 | [4] 0.994

O=C1c2cccc(O)c2C(=O)c2c(O)cccc21 [Danthron]
inactive: [1] 0.689 | [2] 0.525 | [3] 0.991 | [4] 0.369

CC(NN)c1ccccc1 (stereo unspecified) [Mebanazine]
inactive: [1] 0.898 | [2] 0.871 | [3] 1 | [4] 0.99

NC(=O)NS(=O)(=O)c1ccc(N)cc1 [Sulfacarbamide]
inactive: [1] 0.997 | [2] 1.01 | [3] 0.995 | [4] 1

O=C(CCCl)NCc1ccccc1 [Beclamide]
inactive: [1] 0.972 | [2] 0.966 | [3] 1.01 | [4] 0.974
